The nature of experiment [1]: BSK_hDFCGF_SRB: Viability Assessment in the BioMAP Diversity Plus: hDFCGF Assay (AID 2283061).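 Note: cells exposed to compound for 24 h before the read.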 The conditions noted are these: primary human foreskin fibroblasts. In outline: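 SRB-based viability read on primary human skin fibroblasts at 24 h: TCA fixation, 0.1% dye, 560 nm. Gain or loss of signal is fitted against the DMSO negative control.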
Read-out in experiment [2]: TIMP metallopeptidase inhibitor 1 (TIMP1), TIMP1 (gene 7076)
Description: BSK_hDFCGF_TIMP1: BioMAP Diversity Plus: hDFCGF Assay for TIMP metallopeptidase inhibitor 1 (TIMP1) Biomarker Activity (AID 2283062). The conditions noted are these: primary human foreskin fibroblasts; actives raise or lower the signal. In outline:
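Bidirectional curve fitting against DMSO baseline yielded this endpoint, based on ELISA detection of TIMP-1 in primary human foreskin fibroblasts exposed to compound for 24 h.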

Read-out in experiment [3]: Monokine induced gamma interferon (MIG), CXCL9 (gene 4283)
Description: BSK_hDFCGF_MIG: BioMAP Diversity Plus: hDFCGF Assay for Monokine induced gamma interferon (MIG) Biomarker Activity (AID 2283063). The conditions noted are these: primary human foreskin fibroblasts; actives raise or lower the signal. In outline: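 Endpoint derived by bidirectional fitting relative to DMSO; MIG quantified via ELISA in primary human foreskin fibroblasts harvested 24 h after dosing.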

Read-out in experiment [4]: Matrix Metallopeptidase 1 (MMP1), MMP1 (gene 4312)
Description: BSK_hDFCGF_MMP1: BioMAP Diversity Plus: hDFCGF Assay for Matrix Metallopeptidase 1 (MMP1) Biomarker Activity (AID 2283064). The conditions noted are these: primary human foreskin fibroblasts; actives raise or lower the signal. In outline: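 Primary human foreskin fibroblasts in the hDFCGF system were dosed with test chemical, and MMP1 was measured by ELISA 24 h later. Values come from bidirectional curve fitting against the DMSO baseline.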

Read-out in experiment [5]: Vascular cell adhesion molecule 1 (VCAM1), VCAM1 (gene 7412)
Description: BSK_hDFCGF_VCAM1: BioMAP Diversity Plus: hDFCGF Assay for Vascular cell adhesion molecule 1 (VCAM1) Biomarker Activity (AID 2283065).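 For AC50: VCAM-1 protein level quantified by ELISA after 24 h chemical exposure.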 The settings on record: primary human foreskin fibroblasts; actives raise or lower the signal. In outline:
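Measured after 24 h chemical treatment of primary human skin fibroblasts, VCAM-1 was detected by ELISA and concentration-response analysed in both directions versus DMSO vehicle.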

Read-out in experiment [6]: Plasminogen activator inhibitor-1 (PAI1), SERPINE1 (gene 5054)
Description: BSK_hDFCGF_PAI1: BioMAP Diversity Plus: hDFCGF Assay for Plasminogen activator inhibitor-1 (PAI1) Biomarker Activity (AID 2283066). The settings on record: primary human foreskin fibroblasts; actives raise or lower the signal. In outline:
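Human foreskin fibroblast primary cells, 24 h chemical exposure; PAI-1 measured by ELISA. Bidirectional fitting relative to DMSO; parallel cultures stained with SRB for total protein to flag overt cytotoxicity.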

Read-out in experiment [7]: Intercellular Adhesion Molecule 1 (ICAM1), ICAM1 (gene 3383)
Kind of experiment: BSK_KF3CT_ICAM1: BioMAP Diversity Plus: KF3CT Assay for Intercellular Adhesion Molecule 1 (ICAM1) Biomarker Activity (AID 2283067). The settings on record: primary human keratinocytes with fibroblasts; actives raise or lower the signal. In outline: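 Bidirectional curve fitting against a DMSO baseline was applied to ICAM-1 ELISA signal from primary human skin co-cultures harvested 24 h after treatment, with SRB staining of parallel wells for overt cytotoxicity.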

Experiment [8] can be described thus: BSK_KF3CT_SRB: Viability Assessment in the BioMAP Diversity Plus: KF3CT Assay (AID 2283069).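 Note: total protein by sulforhodamine B staining as a cytotoxicity measure; read 24 h after compound addition.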 The settings on record: primary human keratinocytes with fibroblasts. In outline: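 Human primary keratinocyte plus foreskin fibroblast co-culture exposed to chemicals for 24 h. Total protein measured by 0.1% sulforhodamine B staining after 10% TCA fixation, read at 560 nm; bidirectional fitting versus DMSO baseline.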

Read-out in experiment [9]: Interleukin-1 alpha (IL1a), IL1A (gene 3552)
Description: BSK_KF3CT_IL1a: BioMAP Diversity Plus: KF3CT Assay for Interleukin-1 alpha (IL1a) Biomarker Activity (AID 2283070). The conditions noted are these: primary human keratinocytes with fibroblasts; actives raise or lower the signal. In outline:
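Human keratinocyte plus foreskin fibroblast primary co-culture, sampled 24 h after chemical dosing. IL-1a measured by ELISA; responses fitted bidirectionally against DMSO baseline (negative control), so gain or loss of signal both count.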

Read-out in experiment [10]: TIMP metallopeptidase inhibitor 2 (TIMP2), TIMP2 (gene 7077)
Kind of experiment: BSK_KF3CT_TIMP2: BioMAP Diversity Plus: KF3CT Assay for TIMP metallopeptidase inhibitor 2 (TIMP2) Biomarker Activity (AID 2283071). The conditions noted are these: primary human keratinocytes with fibroblasts; actives raise or lower the signal. In outline: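 Co-culture of human primary keratinocytes and foreskin fibroblasts, measured 24 h after chemical dosing. TIMP-2 quantified by ELISA and fitted in both directions relative to DMSO. Cytotoxicity checked in parallel cultures by SRB total-protein staining.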

Read-out in experiment [11]: Transforming growth factor beta 1 (TGFb1), TGFB1 (gene 7040)
Kind of experiment: BSK_KF3CT_TGFb1: BioMAP Diversity Plus: KF3CT Assay for Transforming growth factor beta 1 (TGFb1) Biomarker Activity (AID 2283072). The conditions noted are these: primary human keratinocytes with fibroblasts; actives raise or lower the signal. In outline: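 Human keratinocyte/foreskin fibroblast co-culture; TGF-b1 measured by ELISA 24 h after dosing, fitted bidirectionally versus DMSO. Cytotoxicity checked in parallel cultures by total protein (SRB staining, 560 nm).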

Read-out in experiment [12]: C-C motif chemokine 2 (Homo sapiens) (UniProt P13500)
Description: BSK_KF3CT_MCP1: BioMAP Diversity Plus: KF3CT Assay for Monocyte Chemoattractant Protein 1 (MCP1/CCL2) Biomarker Activity (AID 2283073). The settings on record: primary human keratinocytes with fibroblasts; actives raise or lower the signal. In outline: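 Biomarker MCP-1 is measured by ELISA in primary human keratinocytes co-cultured with foreskin fibroblasts, 24 h after chemical treatment; DMSO serves as the negative control and activity baseline.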

Read-out in experiment [13]: Matrix Metallopeptidase 9 (MMP9), MMP9 (gene 4318)
Description: BSK_KF3CT_MMP9: BioMAP Diversity Plus: KF3CT Assay for Matrix Metallopeptidase 9 (MMP9) Biomarker Activity (AID 2283074).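 For AC50: MMP9 protein level quantified by ELISA in the co-culture.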 The settings on record: primary human keratinocytes with fibroblasts; actives raise or lower the signal. In outline: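 Keratinocyte plus foreskin fibroblast human primary skin co-culture was dosed with chemical and MMP-9 was quantified by ELISA 24 h later. Bidirectional curve fitting used DMSO as negative control and activity baseline.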

Read-out in experiment [14]: urokinase plasminogen activator (uPA), PLAU (gene 5328)
Kind of experiment: BSK_KF3CT_uPA: BioMAP Diversity Plus: KF3CT Assay for urokinase plasminogen activator (uPA) Biomarker Activity (AID 2283075). The conditions noted are these: primary human keratinocytes with fibroblasts; actives raise or lower the signal. In outline: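 Human keratinocyte plus foreskin fibroblast primary co-culture exposed to chemical for 24 h. uPA levels were quantified by ELISA, and activity was fitted bidirectionally against a DMSO negative-control baseline.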

Read-out in experiment [15]: CD40, CD40 (gene 958)
Kind of experiment: BSK_LPS_CD40: BioMAP Diversity Plus: LPS Assay for CD40 Biomarker Activity (AID 2283076). The conditions noted are these: primary human HUVEC with PBMC; actives raise or lower the signal. In outline: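 Using a multiplexed primary human co-culture (umbilical vein endothelium plus PBMC), CD40 was read by ELISA 24 h after dosing, with cytotoxicity tracked by sulforhodamine B staining of parallel cultures and activity fitted bidirectionally versus DMSO.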

Read-out in experiment [16]: E-selectin (Homo sapiens) (UniProt P16581)
Kind of experiment: BSK_LPS_Eselectin: BioMAP Diversity Plus: LPS Assay for Eselectin Biomarker Activity (AID 2283077). The settings on record: primary human HUVEC with PBMC; actives raise or lower the signal. In outline: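 Dose chemical onto LPS-driven HUVEC/PBMC co-culture; after 24 h, run ELISA for E-selectin; fit up- and down-going responses relative to DMSO control.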

Read-out in experiment [17]: Interleukin-8 (IL8), CXCL8 (gene 3576)
Description: BSK_LPS_IL8: BioMAP Diversity Plus: LPS Assay for Interleukin-8 (IL8) Biomarker Activity (AID 2283078). The settings on record: primary human HUVEC with PBMC; actives raise or lower the signal. In outline:
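In this LPS system, chemical-treated human umbilical vein endothelium/PBMC co-cultures were harvested at 24 h for IL-8 ELISA.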

The nature of experiment [18]: BSK_LPS_SRB: Viability Assessment in the BioMAP Diversity Plus: LPS Assay (AID 2283079).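 Note: total protein by sulforhodamine B absorbance as a cytotoxicity measure; measured one day after compound addition.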 The settings on record: primary human HUVEC with PBMC. In outline: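 Cytotoxicity endpoint in human endothelial–PBMC co-culture: 24 h exposure, then SRB (0.1%) staining, 560 nm read.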
Read-out in experiment [19]: Interleukin-1 alpha (IL1a), IL1A (gene 3552)
Description: BSK_LPS_IL1a: BioMAP Diversity Plus: LPS Assay for Interleukin-1 alpha (IL1a) Biomarker Activity (AID 2283080). The settings on record: primary human HUVEC with PBMC; actives raise or lower the signal. In outline:
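Primary human HUVEC and PBMC co-culture stimulated with LPS is dosed and harvested at 24 h. Both increases and decreases in ELISA-measured IL-1a are scored relative to DMSO.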

Read-out in experiment [20]: Interferon-gamma inducible Protein 10 (IP10), CXCL10 (gene 3627)
Kind of experiment: BSK_KF3CT_IP10: BioMAP Diversity Plus: KF3CT Assay for Interferon-gamma inducible Protein 10 (IP10) Biomarker Activity (AID 2283068). The settings on record: primary human keratinocytes with fibroblasts; actives raise or lower the signal. In outline: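 Human keratinocyte plus foreskin fibroblast primary co-culture exposed to test chemical for 24 h; IP-10 measured by ELISA. Concentration-response fitted bidirectionally against DMSO control as baseline.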

Calls of active or inactive are those of the source. Rule for the calls: active = hit-call score of the fitted dose curve at least 0.9, where 1 is the maximum; inactive = score below 0.9.

Sequence of E-selectin (Homo sapiens) (P16581 whole entry, looked up): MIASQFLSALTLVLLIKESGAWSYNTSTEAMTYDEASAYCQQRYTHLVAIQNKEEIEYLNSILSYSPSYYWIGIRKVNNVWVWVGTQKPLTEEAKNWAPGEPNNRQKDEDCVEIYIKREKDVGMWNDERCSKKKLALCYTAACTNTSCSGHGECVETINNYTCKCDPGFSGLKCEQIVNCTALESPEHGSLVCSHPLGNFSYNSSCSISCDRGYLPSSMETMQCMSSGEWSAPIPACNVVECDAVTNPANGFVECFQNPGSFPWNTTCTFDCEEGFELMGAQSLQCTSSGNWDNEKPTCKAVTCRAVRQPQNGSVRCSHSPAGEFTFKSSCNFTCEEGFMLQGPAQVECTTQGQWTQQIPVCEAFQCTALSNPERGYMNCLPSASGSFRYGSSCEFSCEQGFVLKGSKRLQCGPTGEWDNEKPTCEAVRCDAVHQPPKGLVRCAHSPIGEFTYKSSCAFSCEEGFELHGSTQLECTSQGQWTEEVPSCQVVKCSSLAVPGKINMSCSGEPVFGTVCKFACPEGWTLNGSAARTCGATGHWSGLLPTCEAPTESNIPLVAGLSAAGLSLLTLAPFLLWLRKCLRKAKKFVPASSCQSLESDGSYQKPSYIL

Consider `CC1COc2ccccc2N1C(=O)C(Cl)Cl` (configuration not stated), for which the AC50 is 20 µM (active) in experiment [1]; 20 µM (active) in experiment [4]; 1.78 µM (active) in experiment [5]; 0.0533 µM (active) in [6]; 0.629 µM (active) in [9]; 13.7 µM (active) in [13]. For the same molecule, the AC50 is 0.0271 µM (active) in experiment [14]; 10.9 µM (active) in [15]; 20 µM (active) in experiment [16]; 7.42 µM (active) in [18]; 13.2 µM (active) in experiment [19]. Moreover, the result in [2], in experiment [3], in [7], in [8], in experiment [10] and in experiment [11] was inactive. Moreover, the outcome in [12] and in experiment [17] was inactive.
As for `OC[C@H]1O[C@H](O[C@]2(CCl)O[C@H](CCl)[C@@H](O)[C@@H]2O)[C@H](O)[C@@H](O)[C@H]1Cl`, the result in experiment [1], in [2], in experiment [3], in experiment [4], in [5] and in [6] was inactive. Further, the result in [7], in experiment [20], in experiment [8], in experiment [9], in experiment [10] and in experiment [12] was inactive. Besides, the outcome in experiment [13], in [14], in [15], in experiment [16], in experiment [17] and in experiment [18] was inactive. In [19], the result was inactive.
For the molecule `NCCNCCN`, the result in experiment [1], in [2], in experiment [3], in experiment [4], in experiment [5] and in [6] was inactive. The result in [7], in experiment [20], in experiment [8], in [9], in [10] and in [12] was inactive. The result in experiment [13], in [14], in [15], in experiment [16], in experiment [17] and in experiment [18] was inactive. In addition, the result in [19] was inactive.
For `Cc1ccc(O)c(C(C)(C)C)c1`, the AC50 in [1] is 29.6 µM (active); in experiment [2], 27.6 µM (active); in [3], 36.7 µM (active); in [4], 33.4 µM (active); in experiment [5] it was 39.1 µM (active); in experiment [6], 30.7 µM (active). In addition, the half-maximal activity concentration (AC50) in [7] was 34.3 µM (active); in experiment [20], 37.5 µM (active); in experiment [8], 35.2 µM (active); in [9], 28.9 µM (active); in experiment [10], 24.9 µM (active); in experiment [11], 20 µM (active). For the same molecule, the AC50 in experiment [12] is 36.6 µM (active); in experiment [13], 30.9 µM (active); in experiment [14], 36.6 µM (active); in [15] it was 30.4 µM (active); in experiment [16] it was 30.4 µM (active); in experiment [17], 29.6 µM (active). Also, the figures for the AC50 in [18] and in [19] were 31 µM (active) and 36.2 µM (active), respectively.

Broadly, the AC50 is the concentration at which the activity in the assay is half-maximal.

The values above are taken from PubChem BioAssay (EPA / NIEHS).
